The list is not random: actives were taken first. Their share in the collection is about 4.6%.
FXN GAA850 act = frataxin GAA850 promoter activation. HEK293 lucGAA850 FXN promoter luciferase reporter, 24 h; percent of 10 µM SAHA response. activation, % at 6 µM. 0.56% of 360,000 active. AID 540364;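 active means activation above the average of all compounds screened plus 3 SD, cutoff fixed separately per campaign, cut at about 7.5% in these data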;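 further: 0% = DMSO wells and 100% = 10 µM SAHA wells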
HSF1 inhib = HSF1 inhibition; 0.77% of 300,000 active; NIH3T3-HGL HSE-luciferase, MG132-induced, luminescence 8 h; active compounds read low; activity change, negative = inhibition, % at 7.5 µM (by protocol);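 active means more than half of replicate wells show activity change below -50%, luminescence cut by over half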;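 further: luciferase reports HSF-1 transcriptional activity via heat shock element; 0% = median of DMSO wells and -100% = zero luminescence signal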
HSF1 activator = increases HSF-1 driven luciferase reporter signal. activation, % at 9 µM. AID 504408. 1.7% of 300,000 active. NIH3T3-HGL HSF-1 luciferase reporter, MG132, 8 h; 100% = twice DMSO control signal;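 active means mean replicate activation of at least 50% with a set share of replicates each reaching 50%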;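 further: 0% = median of the neutral control wells and 100% = twice that signal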
AHR activator = activators of human aryl hydrocarbon receptor. P35869. AID 2796. 2.5% of 320,000 active. AHR-responsive luciferase reporter cells, luminescence. activation, % at 5 µM; in the data active means activation above about 47%;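 further: 0% = vehicle wells and 100% = reference agonist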
AHR act confirm = confirmation of human aryl hydrocarbon receptor activators; shares compounds with AHR activator; human cells, AHR-responsive luciferase reporter, luminescence; activation, % at 9 µM; 87% of 2,300 active; in the data active means activation above about 49%;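 further: HepG2 hepatoma cells carrying a DRE-driven firefly luciferase reporter; 0% = vehicle wells and 100% = reference agonist wells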
PXR act counter = activates human PXR in AHR activator counter-screen | shares compounds with AHR activator | cell-based PXR reporter, luciferase luminescence | activation, % at 11.6 µM | 88% of 2,300 active | AID 434939; in the data active means activation above about 11%;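 further: human hepatoma DPX-2 cells expressing full-length human PXR; 0% = DMSO and 100% = reference agonist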
Target sequence (O75469 whole entry, looked up): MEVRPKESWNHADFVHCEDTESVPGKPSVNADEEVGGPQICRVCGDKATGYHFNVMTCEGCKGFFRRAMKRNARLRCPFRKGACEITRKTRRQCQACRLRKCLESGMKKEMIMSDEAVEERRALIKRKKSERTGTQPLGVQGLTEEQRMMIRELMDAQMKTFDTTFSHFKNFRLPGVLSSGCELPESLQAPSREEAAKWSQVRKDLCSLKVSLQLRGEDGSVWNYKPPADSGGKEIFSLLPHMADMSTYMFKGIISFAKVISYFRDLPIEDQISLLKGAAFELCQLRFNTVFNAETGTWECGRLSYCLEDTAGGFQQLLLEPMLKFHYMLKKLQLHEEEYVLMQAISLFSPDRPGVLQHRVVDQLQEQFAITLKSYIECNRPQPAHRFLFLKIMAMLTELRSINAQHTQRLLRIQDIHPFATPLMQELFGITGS
Numbers without * were called inactive; ? = inconclusive; nt = no result shown.

SMILES	FXN GAA850 act	HSF1 inhib	HSF1 activator	AHR activator	AHR act confirm	PXR act counter
Cc1ccc2[nH]c(=O)c(-c3nc4cc(C)ccn4c3NCc3ccco3)cc2c1	2	1	-7	88*	75*	39*
CC(=O)c1ccc(NC(=S)Nc2cccc3ccccc23)cc1	-1	-67*	-72	99*	24	86*
Cc1ccccc1Nc1nc(-c2ccccc2)c(C(=O)Nc2cccnc2)s1	2	6	32	81*	57*	65*
CC1CC(C)CN(C(=S)Nc2ccc(OC(F)F)cc2)C1 (stereo unspecified)	3	2	1	83*	64*	118*
CC1CCc2c(sc3ncnc(NCc4cccnc4)c23)C1 (stereo unspecified)	3	18	11	34	nt	nt
CCOC(=O)C(NC(=O)NC1CCCCC1)(c1ccccc1)C(F)(F)F (stereo unspecified)	-6	3	16	0	nt	nt
O=S(=O)(c1cccc(NC(=S)N2CCN(c3ccccc3)CC2)c1)C(F)F	-2	-5	16	1	nt	nt
COc1ccc(Br)cc1C(=O)Nc1ccc(N2CCCC2)cc1	3	-15	-27	105*	148*	18*
CN(C)c1ccc(NC(=O)Nc2cccc(Cl)c2)cc1	3	26	29	20	nt	nt
CC(C)Oc1ccc(C(=O)NC2CCSc3ccccc32)cc1 (stereo unspecified)	1	1	11	-1	nt	nt
Cc1cc(=O)[nH]c(SCC(=O)Nc2ccc(Br)cc2)c1C#N	0	-4	-1	17	nt	nt
COc1cc(NC(=O)c2noc(C)c2[N+](=O)[O-])c(OC)cc1Cl	-2	7	2	80*	102*	30*
CSc1nc(C(=O)N2CCCC(Nc3ccc(C)c(C)c3)C2)cs1 (stereo unspecified)	-2	1	1	108*	75*	119*
O=C1N(CCCN2C(=O)C3(OCCO3)c3ccccc32)c2ccccc2C12OCCO2	-1	-7	3	30	nt	nt
CC(C)CNS(=O)(=O)c1ccc(CCC(=O)N2CCCC2)cc1	4	-4	-5	-1	nt	nt
Nc1c(C(=O)NC2CCCCC2)nsc1C(=O)OCC(=O)NC1CCCCC1	-1	-6	22	1	nt	nt
O=C(Nc1ccccc1C(=O)O)c1ccc2ccccc2n1	1	13	1	93*	130*	32*
COc1cccc(-c2nc(C(N)=O)c3[nH]c(=O)n(-c4ccccc4)c3n2)c1OC	2	-9	-7	88*	61*	10*
CCN(CC)CCNC(=O)CSc1c2c(nc3cc(Cl)ccc13)CCCC2	6	69	?	1	nt	nt
CCCCN(C)C(=O)c1sc(=O)n(CC(=O)c2ccccc2OC)c1C	-1	nt	nt	nt	nt	nt
CC(CCc1ccccc1)NC(=O)COC(=O)c1ccc(S(C)(=O)=O)c([N+](=O)[O-])c1 (stereo unspecified)	3	-79*	-78	2	nt	nt
CCOC(=O)CSc1c(-c2ccc(Cl)cc2)[nH]c2ccccc12	2	-8	3	93*	61*	9
Cn1c(C(O)c2ccccc2F)nc(Cl)c1Cl (stereo unspecified)	-4	0	7	-3	nt	nt
Cc1ccc(Nc2c(-c3cccnc3)nc3ccc(Br)cn23)cc1	0	7	7	1	nt	nt
CCC(C)C(=O)Nc1nnc(-c2cccs2)s1 (stereo unspecified)	5	nt	nt	84*	81*	48*
SMILES	FXN GAA850 act	HSF1 inhib	HSF1 activator	AHR activator	AHR act confirm	PXR act counter
O=C(NCCc1ccccc1)c1n[nH]c2ccccc12	4	35	59*	101*	103*	71*
CCOC(=O)N/N=C/c1c(C)c(C(=O)c2ccc(F)cc2)n2ccccc12	0	-2	-3	84*	104*	74*
Cc1cc(Nc2cccc(Cl)c2)c2ccccc2n1	3	-1	16	18	nt	nt
Cc1cc(C)cc(NC(=S)Nc2ccccn2)c1	1	12	-4	91*	112*	27*
C=CCc1cccc(/C=N/c2ncn[nH]2)c1O	2	-7	-8	3	nt	nt
c1ccc(C2=NNC(=NCc3ccc4c(c3)OCO4)SC2)cc1	2	10	6	14	nt	nt
Cc1nc(SCc2ccccc2F)c2oc3ccccc3c2n1	2	-6	8	1	nt	nt
O=C1NC(=O)C(=C2CCCCCC2)S1	1	-7	17	0	nt	nt
Cn1c(SCC(=O)NCc2ccc(F)cc2)nc2c([nH]c3ccccc32)c1=O	nt	-1	13	126*	97*	90*
COc1ccc(O)c(-c2cc(-c3ccccc3Cl)[nH]n2)c1	4	-6	-9	124*	273*	22*
Cc1ccc(C(O)(c2ccccc2)c2ccccc2C(C)N(C)C)c(C)c1 (stereo unspecified)	-4	9	22	6	nt	nt
CC(=O)N1CCN(c2ccc(Nc3nc(C)nc4c3oc3ccccc34)cc2)CC1	-1	-4	-5	5	nt	nt
CC(=O)N1CCOCCOCCN(C(C)=O)CCOCCOCC1	3	-7	-7	-2	nt	nt
Cc1cc(OCc2nc3ccccc3s2)ccc1N	6	16	36	86*	92*	34*
CN(C)c1ccc(NC2=C(Cl)C(=O)c3ccccc3C2=O)cc1	-5	-17	-28	135*	76*	13*
COc1ccc(OC)c2sc(N3CCN(C(=O)c4ccc([N+](=O)[O-])s4)CC3)nc12	2	10	33	17	nt	nt
CN(C)Cc1c(O)ccc2[nH]cnc12	2	-5	6	2	nt	nt
CC[C@@]1(c2cccc(C)c2)C(=O)N(C(=O)OC)N1C(=O)OC	0	-2	4	2	nt	nt
CCN(CC(=O)NCC1CCCO1)S(=O)(=O)c1ccc(Cl)cc1 (stereo unspecified)	1	-5	-4	3	nt	nt
COc1ccc(C(=O)CSc2ccc3nnc(-c4cccnc4)n3n2)cc1	0	-4	-21	83*	74*	11*
C/C(=N\Nc1ccc(S(N)(=O)=O)cc1[N+](=O)[O-])c1ccccc1O	1	-4	0	1	nt	nt
O=c1c2ccccc2nc(/C=C/c2cccc([N+](=O)[O-])c2)n1CCO	1	-4	10	106*	69*	21*
COc1ccc(/C=N\Nc2ccccn2)c(OC)c1	6	22	41	nt	nt	nt
N#C/C(=C\c1ccc(Sc2ccccc2)o1)c1nc2ccccc2[nH]1	5	35	37	145*	122*	151*
CN(C#N)c1nccc(-c2cccs2)n1	1	6	9	-10	nt	nt
COc1c2ccoc2c(OC[C@@H](O)C(C)(C)OC)c2oc(=O)ccc12	0	-1	-10	102*	69*	80*
Cc1ccc(C)c(N2CCN(Cc3nnnn3C3CCCCC3)CC2)c1	-1	-5	14	5	nt	nt

Bioassay records deposited in PubChem by several laboratories.
